# According to PubChem BioAssay (EPA / NIEHS):
# Where “and” joins values, the source holds several entries; their conditions need not be identical. Identical values can stand only once. Inconclusive results are not listed. Calls of active or inactive are those of the source. The calls were made as follows: active = hit-call score of the fitted dose curve at least 0.9, where 1 is the maximum; inconclusive = response in the unintended direction; inactive = score below 0.9.
# Columns and labels:
# [1] = molecular target: Cellular tumor antigen p53 (Homo sapiens) (UniProt P04637); assay: TOX21_p53_BLA_p2_ratio: Tox21 HCT-116 p53 Agonism Beta-lactamase Assay, Ratio, Phase 2 (AID 2283592)
# Method in brief: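 An inducible beta-lactamase reporter in HCT116 cells signals p53 pathway activation. After 16 h chemical exposure at 37C, cells load CCF4-AM substrate for 2 h at room temperature; activity is the cleaved/uncleaved emission ratio relative to DMSO.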
# [2] = TOX21_p53_BLA_p3_viability: Viability Assessment in the Tox21 HCT-116 p53 Agonism Beta-lactamase Assay, Phase 3 (AID 2283593);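 also: cells exposed to compound for 16 h before reading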
# Method in brief: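 Cellular ATP was quantified by CellTiter-Glo luminescence, read after 30 min at room temperature. Beforehand, HCT116 cells (4000/well) received compound 5 h post-seeding, 217-fold diluted from DMSO, then incubated 16 h at 37C.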
# [3] = molecular target: Cellular tumor antigen p53 (Homo sapiens) (UniProt P04637); assay: TOX21_p53_BLA_p3_ratio: Tox21 HCT-116 p53 Agonism Beta-lactamase Assay, Ratio, Phase 3 (AID 2283596)
# Method in brief: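 HCT116 p53-bla cells (4000/well) given compound in DMSO (217-fold dilution) after 5 h, incubated 16 h at 37C. CCF4-AM substrate 2 h at room temperature; 460/530 nm emission ratio, gain fitted against DMSO.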
# [4] = TOX21_p53_BLA_p4_viability: Viability Assessment in the Tox21 HCT-116 p53 Agonism Beta-lactamase Assay, Phase 4 (AID 2283597);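 also: hits lower the luminescence signal meaning cytotoxicity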
# Method in brief: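 Compound exposure of HCT116 cells lasts 16 h at 37C, 5% CO2, with DMSO stocks diluted 217-fold. Cellular ATP is then quantified by CellTiter-Glo luminescence after 30 min at room temperature.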
# [5] = molecular target: Cellular tumor antigen p53 (Homo sapiens) (UniProt P04637); assay: TOX21_p53_BLA_p4_ratio: Tox21 HCT-116 p53 Agonism Beta-lactamase Assay, Ratio, Phase 4 (AID 2283601)
# Method in brief: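 Signal is the blue/green (460nm/530nm) ratio of cleaved versus uncleaved CCF4-AM substrate, read after 2 h substrate loading. Cells were HCT116 carrying the p53-responsive beta-lactamase reporter, dosed 16 h at 37C, 5% CO2; CellTiter-Glo measured in parallel.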
# [6] = molecular target: Cellular tumor antigen p53 (Homo sapiens) (UniProt P04637); assay: TOX21_p53_BLA_p5_ratio: Tox21 HCT-116 p53 Agonism Beta-lactamase Assay, Ratio, Phase 5 (AID 2283599)
# Method in brief: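 Beta-lactamase reporter ratio (blue 460 nm over green 530 nm, 405 nm excitation) after 2 h CCF4-AM loading, in HCT-116 cells exposed 16 h at 37 C to compounds pinned at 217-fold dilution. Increases relative to DMSO baseline scored.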
# [7] = TOX21_p53_BLA_p5_viability: Viability Assessment in the Tox21 HCT-116 p53 Agonism Beta-lactamase Assay, Phase 5 (AID 2283600)
# Method in brief: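 Counter-readout for cytotoxicity: ATP-dependent luminescence from CellTiter-Glo, read in the beta-lactamase wells after 30 min at RT, following a 16 h compound exposure at 37C.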
# THRA (gene 7067) = THRA (gene 7067) (UniProt P10827); assay: TOX21_TRA_COA_Antagonist_Followup_ratio: Tox21 Thyroid Hormone Receptor alpha Antagonism through Coactivator Recruitment Follow-Up Assay, Ratio (AID 2283953)
# Method in brief: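 520:495 nm emission ratio (excitation 340 nm) reports fluorescein-SRC-2 peptide recruitment to GST-TRα LBD by TR-FRET with Tb anti-GST antibody. Values were normalized to DMSO (0%) and T3 control wells (100%); loss of signal indicated antagonism.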
# THRB (gene 7068) [8] = molecular target: THRB (gene 7068) (UniProt P10828); assay: TOX21_TRB_BLA_Antagonist_Followup_ratio: Tox21 Thyroid Hormone Receptor beta Antagonism Beta-lactamase (BLA) Follow-Up Assay, Ratio (AID 2283958)
# Method in brief: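 HEK293T TRb-bla (GAL4 DBD + hTRβ LBD), 2% cs-FBS phenol red-free DMEM, 5 h attach; cpds 11-pt triplicate, 18 h 37C; CCF4-AM 2 h RT; 460/530 ratio vs DMSO; CellTiter-Glo viability same wells.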
# [9] = TOX21_TRB_BLA_Antagonist_Followup_viability: Viability Assessment in the Tox21 Thyroid Hormone Receptor beta Antagonism Beta-lactamase (BLA) Follow-Up Assay (AID 2283961)
# Method in brief: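 Cytotoxicity is measured in parallel with the antagonist-mode TRβ beta-lactamase screen, using ATP-coupled luciferase luminescence. Engineered HEK293T cells are treated for 18 h with 11-point compound series in triplicate.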
# THRB (gene 7068) [10] = molecular target: THRB (gene 7068) (UniProt P10828); assay: TOX21_TRB_COA_Antagonist_Followup_ratio: Tox21 Thyroid Hormone Receptor beta Antagonism through Coactivator Recruitment Follow-Up Assay, Ratio (AID 2283967)
# Method in brief: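 Test compound was incubated with 5.0 nM GST-TRβ LBD in 0.10% BSA. Then 200 nM fluorescein-SRC-2 peptide and 2 nM terbium anti-GST antibody were added. TR-FRET (520:495 nm) was measured and normalized to DMSO and T3 controls.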
# [11] = TOX21_TR_RXR_BLA_Antagonist_Followup_viability: Viability Assessment in the Tox21 Thyroid Hormone Receptor beta Retinoid X Receptor alpha (RXRa) Antagonism Beta-lactamase (BLA) Follow-Up Assay (AID 2283979)
# Method in brief: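 Follow-up compounds (11 concentrations, triplicate) were incubated 16 h at 37C/5% CO2 with HEK293T RXRa-bla cells seeded at 2,500/well in charcoal-stripped-serum medium. ATP content by CellTiter-Glo luminescence gave viability; curves fitted in both directions against DMSO.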
# Chain of Cellular tumor antigen p53 (Homo sapiens) (P04637 whole entry, looked up): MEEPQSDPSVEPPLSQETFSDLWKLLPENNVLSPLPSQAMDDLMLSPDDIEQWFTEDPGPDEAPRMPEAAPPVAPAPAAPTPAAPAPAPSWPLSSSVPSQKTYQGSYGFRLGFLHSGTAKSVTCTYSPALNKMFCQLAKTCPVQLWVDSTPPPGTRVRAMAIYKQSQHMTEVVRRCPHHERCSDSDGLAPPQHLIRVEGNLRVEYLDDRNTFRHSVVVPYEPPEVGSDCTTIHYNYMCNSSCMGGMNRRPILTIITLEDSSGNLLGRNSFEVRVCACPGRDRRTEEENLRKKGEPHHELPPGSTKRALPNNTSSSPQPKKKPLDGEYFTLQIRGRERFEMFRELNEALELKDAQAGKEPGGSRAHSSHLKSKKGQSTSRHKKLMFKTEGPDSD
# Chain of THRB (gene 7068) (P10828 whole entry, looked up, the tested form may be a part): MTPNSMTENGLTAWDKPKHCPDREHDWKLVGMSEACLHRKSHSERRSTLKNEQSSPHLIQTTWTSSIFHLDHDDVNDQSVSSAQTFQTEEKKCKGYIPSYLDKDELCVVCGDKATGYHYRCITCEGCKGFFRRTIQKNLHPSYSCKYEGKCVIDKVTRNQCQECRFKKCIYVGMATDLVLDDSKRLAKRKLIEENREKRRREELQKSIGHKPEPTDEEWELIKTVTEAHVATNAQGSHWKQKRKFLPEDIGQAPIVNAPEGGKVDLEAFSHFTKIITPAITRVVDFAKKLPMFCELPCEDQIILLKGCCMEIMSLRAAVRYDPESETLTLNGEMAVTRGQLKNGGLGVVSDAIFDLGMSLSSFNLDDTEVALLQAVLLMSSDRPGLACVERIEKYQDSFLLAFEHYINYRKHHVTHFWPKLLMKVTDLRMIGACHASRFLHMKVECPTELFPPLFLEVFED
# Chain of THRA (gene 7067) (P10827 whole entry, looked up, the tested form may be a part): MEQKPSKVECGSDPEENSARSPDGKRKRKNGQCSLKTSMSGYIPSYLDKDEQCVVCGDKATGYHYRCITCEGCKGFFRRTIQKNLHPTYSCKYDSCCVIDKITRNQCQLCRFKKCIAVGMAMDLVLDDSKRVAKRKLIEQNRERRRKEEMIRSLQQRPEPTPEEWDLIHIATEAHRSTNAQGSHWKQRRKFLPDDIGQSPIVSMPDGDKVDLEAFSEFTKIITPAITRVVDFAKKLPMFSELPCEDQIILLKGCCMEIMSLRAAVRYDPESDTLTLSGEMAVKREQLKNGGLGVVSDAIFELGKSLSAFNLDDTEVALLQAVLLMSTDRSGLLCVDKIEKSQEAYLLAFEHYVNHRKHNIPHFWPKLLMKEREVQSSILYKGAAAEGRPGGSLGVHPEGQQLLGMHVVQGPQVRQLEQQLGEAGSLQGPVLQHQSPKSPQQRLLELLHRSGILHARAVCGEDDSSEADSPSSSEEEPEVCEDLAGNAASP
structure (smiles),measurement,setting,value
C[C@]12CCC(=O)C[C@@H]1CC[C@@H]1[C@@H]2CC[C@@]2(C)[C@H]1CC[C@]2(C)O,outcome,[1],inactive
same,outcome,[2],inactive
same,outcome,[3],inactive
same,outcome,[4],inactive
same,outcome,[5],inactive
O=c1[nH]cc(N(CCCl)CCCl)c(=O)[nH]1,outcome,[1],inactive
same,outcome,[2],inactive
same,AC50,[3],23 µM (active)
same,outcome,[4],inactive
same,outcome,[6],inactive
same,outcome,[5],inactive
CC[n+]1c(-c2ccccc2)c2cc(N)ccc2c2ccc(N)cc21,AC50,[1],1.43 µM (active) and 9.38 µM (active) and 2.95 µM (active)
same,outcome,[2],inactive
same,AC50,[3],3.51 µM (active) and 14.1 µM (active) and 6.74 µM (active)
same,outcome,[4],inactive
same,AC50,[6],2.77 µM (active) and 8.85 µM (active) and 4.7 µM (active)
same,outcome,[7],inactive
same,AC50,[5],1.93 µM (active) and 9.2 µM (active) and 3.86 µM (active)
CCCC(Cn1cncn1)c1ccc(Cl)cc1Cl (centres undefined),AC50,[1],75.6 µM (active)
same,outcome,[2],inactive
same,AC50,[3],85.7 µM (active)
same,outcome,[4],inactive
same,outcome,[6],inactive
same,outcome,[7],inactive
same,AC50,[5],75.2 µM (active)
N#CC(C#N)=Cc1ccc(O)c(O)c1,outcome,[1],inactive
same,outcome,[2],inactive
same,outcome,[3],inactive
same,outcome,[4],inactive
same,outcome,[6],inactive
same,outcome,[7],inactive
same,outcome,[5],inactive
CC(=O)[C@H]1CC[C@H]2[C@@H]3CC[C@@H]4C[C@H](O)CC[C@]4(C)[C@H]3CC[C@]12C,outcome,[1],inactive
same,outcome,[2],inactive
same,outcome,[3],inactive
same,outcome,[4],inactive
same,outcome,[6],inactive
same,outcome,[7],inactive
same,outcome,[5],inactive
same,outcome,THRA (gene 7067),inactive
same,outcome,THRB (gene 7068) [8],inactive
same,outcome,[9],inactive
same,outcome,THRB (gene 7068) [10],inactive
same,outcome,[11],inactive
